# Experimental data published in PubChem BioAssay AID504692 (The Scripps Research Institute Molecular Screening Center, 2011).
# Screen size: about 340,000 compounds; about 2,000 (0.59%) were called active. Rule as the data show it: active = activation mostly above about 9.5% (no sharp cut-off); inactive = mostly below about 7.6%. Shown is part of a subset that was picked to be rich in actives.
# Biological target: 5-hydroxytryptamine receptor 5A (Homo sapiens) (UniProt P47898)
# Assay: HTR5A agonists in luminescence cell assay, primary screen, counter-screen for OPRM1-OPRD1 heterodimer agonist project, full-deck HTS (AID 504692);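 also: 0% = cells with vehicle only and 100% = reference agonist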
# Settings: cell-based, at 9.3 µM, hits give high values
# Chain of 5-hydroxytryptamine receptor 5A (Homo sapiens) (P47898 whole entry, looked up): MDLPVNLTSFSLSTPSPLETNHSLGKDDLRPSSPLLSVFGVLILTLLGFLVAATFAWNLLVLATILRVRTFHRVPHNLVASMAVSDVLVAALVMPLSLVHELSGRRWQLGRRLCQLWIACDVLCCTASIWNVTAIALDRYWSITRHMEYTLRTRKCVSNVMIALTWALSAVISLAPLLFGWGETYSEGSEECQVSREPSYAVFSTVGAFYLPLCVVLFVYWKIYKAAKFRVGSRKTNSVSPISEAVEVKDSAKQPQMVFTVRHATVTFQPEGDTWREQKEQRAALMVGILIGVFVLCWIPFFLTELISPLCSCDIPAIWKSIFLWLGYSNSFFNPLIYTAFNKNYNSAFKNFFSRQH
row,SMILES,activation
1,Cc1ccccc1CN1CCN(CC(=O)NCc2ccccn2)C1=O,16.8% (active)
2,COc1ccc(/C=N/NC(=O)c2ccncc2)cc1CN1CCCc2ccccc21,1.74% (inactive)
3,O=C(COC(=O)c1n[nH]c2ccccc12)Nc1ccccc1Br,-1.79% (inactive)
4,O=C(CCN1CCCCC1)N=Nc1c(O)[nH]c2ccccc12,-0.47% (inactive)
5,Cc1nc(S(=O)(=O)c2ccc(Br)cc2)nc2c1CCC2,3.89% (inactive)
6,Cc1ccc(C2CCN(C(=S)Nc3cccc(Cl)c3)C2)cc1 (stereo not given),1.97% (inactive)
7,CCC(C)[C@@H](C(=O)N1CCNCC1)n1cc(CCCCN)nn1 (stereo not given in full),-1.58% (inactive)
8,O=C(COC(=O)c1ccccc1F)Nc1cc(S(=O)(=O)N2CCOCC2)ccc1N1CCCC1,-1.44% (inactive)
9,CC(=O)Nc1ccc(S(=O)(=O)NC2Cc3ccccc3C2)cc1,4.91% (inactive)
10,Cc1ccc(C(=O)N/C(=C/c2ccco2)C(=O)NCCc2c[nH]c3ccccc23)cc1C,20.3% (active)
11,CCc1cc2c(NC3CCCC3)ncnc2s1,0.57% (inactive)
12,Cc1cccc(N2Cc3ccccc3C2=NC(=O)c2ccc(Cl)nc2)c1,2.14% (inactive)
13,COc1ccc(C(CCN(Cc2ccc(OC)c(OC)c2)C(=O)CCl)c2ccccc2)cc1 (stereo not given),44.4% (active)
14,C/C(=N\NC(=O)CNc1cccc2ccccc12)c1ccc(Br)s1,46.5% (active)
15,O=C(CN(C(=O)c1csnn1)c1cccc(F)c1)NCc1ccc(F)cc1,-2.96% (inactive)
16,CCn1c(SCC(=O)N/N=C/c2ccncc2)nc2ccccc21,0.02% (inactive)
17,Cc1cc(C)cc(C(=O)NCC(=O)OCC(=O)N2CCCCC2)c1,-2.45% (inactive)
18,CN(c1ccccc1)S(=O)(=O)c1cc(C(=O)OCC(=O)N2CCN(C(=O)c3ccco3)CC2)ccc1Cl,3.06% (inactive)
19,Cc1ccc(Cc2cnc(N)s2)o1,-3.06% (inactive)
20,Cc1ccc2nc(-c3ccncc3)cc(C(=O)Nc3ccncc3)c2c1,21% (active)

row,SMILES,activation
1,Cc1cccc(OCCC(=O)Nc2ccccc2C(N)=O)c1,1.89% (inactive)
2,Cc1ccc(C(=O)Nc2nc3ccc(Cl)cc3s2)o1,5.48% (inactive)
3,CCN1CCN(C(=O)C2CCN(S(=O)(=O)c3cc(Cl)ccc3Cl)CC2)CC1,1.91% (inactive)
4,Cc1c(-c2ccccc2)n[nH]c1C(=O)N=Nc1c(O)[nH]c2ccccc12,12.7% (active)
5,COc1ccc(C(=O)NC(=S)Nc2ccc(Cl)cn2)cc1OC,0.47% (inactive)
6,CC(C)CC(=O)N/C(N)=N/c1nc2ccccc2s1,22% (active)
7,Cc1cnc(C(=O)N2CCCC(N3CCN(c4ccccc4F)CC3)C2)cn1 (stereo not given),5.27% (inactive)
8,COc1c(N2CCN(C(=S)Nc3ccccc3F)C(C)C2)c(F)cc2c(=O)c(C(=O)O)cn(C3CC3)c12 (stereo not given),-0.11% (inactive)
9,CCn1nc(C(=O)OCC(=O)N2c3ccccc3CC2C)c2ccccc2c1=O (stereo not given),36.7% (active)
10,CCOC(=O)C1=C(CC)Nc2ccccc2N=C1N,2.67% (inactive)
11,O=C(CSc1nncn1-c1cccnc1)N1CCOCC1,1.54% (inactive)
12,O=C(N[C@@H](Cc1ccccc1)C(=O)OCc1ccccc1)c1nc[nH]c1C(=O)NC1CCNCC1,-1.94% (inactive)
13,O=C(c1ccco1)N1CCN(Cc2cccc(C(F)(F)F)c2)CC1,4.8% (inactive)
14,O=C(C1CCC(=O)N(C2CC2)C1)N1CCN(c2ccc(Cl)cc2)CC1 (stereo not given),0.66% (inactive)
15,O=C(CN1C(=O)C2C3C=CC(C3)C2C1=O)NCCc1ccccc1Cl (stereo not given),-1.28% (inactive)
16,O=C(CCS(=O)(=O)c1cccc2nsnc12)N1CCN(c2ccccc2F)CC1,5.73% (inactive)
17,O=C(Nc1cccc(S(=O)(=O)N2CCCC2)c1)c1cncc(Br)c1,0.81% (inactive)
18,O=C(Cn1nnc(-c2ccccc2)n1)N/N=C/c1ccc(-c2ccc(Cl)cc2)o1,1.41% (inactive)
19,Cc1ccc(CNC(=O)C2CCCN2C(=O)NCc2ccccc2)cc1 (stereo not given),-0.36% (inactive)
20,Cc1ccc(C)c(Cn2nnc3c(=O)[nH]c(C(=O)Nc4ccc(F)cc4)nc32)c1,-2.89% (inactive)
